# Results filed as inconclusive are left out. Activity calls are given as the source filed them. How the source made its calls, unless noted: active means hit-call score of the fitted dose curve at least 0.9, where 1 is the maximum; inconclusive means response in the unintended direction; inactive means score below 0.9.
# Legend:
# [1] = tested on: Thyroperoxidase (TPO), gene 54314; experiment: CCTE_Simmons_AUR_rTPO: CCTE's Amplex UltraRed Assay for Thyroperoxidase (TPO) Inhibition, Simmons Lab (AID 2283662);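 on AC50: potency for loss of signal meaning inhibition of peroxidase activity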
# In short: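 Rat thyroid microsomes (5 ug protein) were incubated with test compound (8 concentrations, 5 nM–87.5 uM final, 0.5% DMSO), 25 uM Amplex UltraRed and 300 uM H2O2 in 200 mM phosphate buffer for 30 min at 37C in the dark; fluorescence read at 544/590 nm.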
# [2] = CCTE_Simmons_CellTiterGLO_HEK293T: Viability Assessment in CCTE's Assays for Thyroperoxidase (TPO) Inhibition, Simmons Lab (AID 2283665);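 on AC50: cells exposed to compound for 24 h before readout; actives reduce ATP signal below DMSO vehicle meaning cytotoxicity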
# In short: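 HEK293T cells in DMEM with 1% FBS, dosed 24 h at 37C with 8 concentrations, 5 nM–87.5 uM final, 0.5% DMSO. ATP measured by CellTiter Glo luminescence; loss of signal vs DMSO, three biological replicates.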
# [3] = CEETOX_H295R_MTT_cell_viability: Viability Assessment in the CeeTox HT-H295R MTT Assay (AID 2283718; active means hit-call score of the fitted dose curve at least 0.9, where 1 is the maximum; inactive means score below 0.9;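 on AC50: curve fitted both ways so AC50 may mark viability loss or gain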)
# In short: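 H295R cells prestimulated 48 h with 10 uM forskolin, then exposed 48 h to test chemical (0.1% DMSO final). Viability by MTT (0.5 mg/ml, 4 h, 37 C), absorbance 570/650 nm; percent change versus DMSO, bidirectional fit.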
# [4] = biological target: Luciferin 4-monooxygenase (Photinus pyralis) (UniProt P08659); experiment: CCTE_Simmons_QuantiLum_inhib_2: CCTE's Firefly Luciferase Inhibition Assay, Simmons Lab (AID 2283767);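 on AC50: potency for inhibitors that lower luciferase luminescence relative to DMSO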
# In short: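 Cell-free recombinant firefly luciferase (5 ng/well) in 200mM potassium phosphate with 1 mg/ml BSA, 30 min at 37C with 8 concentrations from 5 nM to 87.5 uM [final], 0.5% DMSO. Luminescence read after D-luciferin (150uM)/dATP (147uM) reagent injection, pH 7.8; triplicates.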
# [5] = STM_H9_OrnCyssISnorm_ratio: Stemina devTOX quickPredict H9 human embryonic stem cell (hESC)-based Assay for Ornithine (ORN):Cystine (CYSS) Ratio (AID 2283714)
# In short: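 Undifferentiated H9 hESCs were exposed to compound for 72h with media and chemical replaced every 24h. Final 24-h conditioned media were deproteinized and analysed by UPLC-HRMS. ORN and CYSS peak areas were normalized to C13 internal standards and the ratio taken versus 0.1% DMSO.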
# [6] = Tanguay_ZF_120hpf_TRUN_legacy: (Legacy) Oregon State University Tanguay Lab 120 Hour Post-fertilization zebrafish Assay for Truncated Body (AID 2283655)
# Experimental: Tanguay_ZF_120hpf_legacy is a whole embryo, multiplexed endpoint assay using zebrafish larvae exposed for 120 hours post fertilization on a 96-well plate.Tanguay_ZF_120hpf_TRUN_legacy is one of one assay component(s) measured or calculated from the Tanguay_ZF_120hpf_legacy assay. It is designed to make measurements of zebrafish development as detected with brightfield microscopy of developing zebrafish embryos.Data from the assay component Tanguay_ZF_120hpf_TRUN_legacy was analyzed into 1 assay endpoints. This assay endpoint, Tanguay_ZF_120hpf_TRUN_legacy, was analyzed in the positive analysis fitting direction relative to DMSO as the negative control and baseline of activity. […]
# Zebrafish husbandry: Tropical 5D wild-type adult zebrafish were housed in at an approximate density of 1000 per 100 gallon tank at the Sinnhuber Aquatic Research Laboratory, Oregon State University, Corvallis, OR. […] At 24 hpf, embryos were assessed for photomotor response using a custom photomotor response analysis tool (PRAT) and for developmental toxicity endpoints (MO24: mortality at 24 hpf, DP: developmental progression, SM: spontaneous movement, and NC: notochord distortion). At 120 hpf, locomotor activity was measured using Viewpoint Zebralab and assessed for 18 endpoints. […] If mortality occurred for an embryo (at either 24 or 120 hpf), the non-mortality endpoints were not measured.
# [7] = Tanguay_ZF_120hpf_NC_legacy: (Legacy) Oregon State University Tanguay Lab 120 Hour Post-fertilization zebrafish Assay for Notochord and Tail Malformation (AID 2283656)
# In short: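 Dechorionated Tropical 5D wild-type zebrafish embryos, one per well from 6 hpf, statically exposed to 120 hpf at 28C in 0.64% DMSO final. Notochord distortion scored present/absent by brightfield; dead embryos excluded.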
# [8] = Tanguay_ZF_120hpf_TR_legacy: (Legacy) Oregon State University Tanguay Lab 120 Hour Post-fertilization zebrafish Assay for Touch Response (AID 2283667)
# In short: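 Tropical 5D wild-type zebrafish embryos were exposed statically in sealed, foil-covered plates at 28C until 120 hpf, with 0.64% (vol/vol) final DMSO. Touch response was scored as present or absent; embryos that died were not scored.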
# [9] = Tanguay_ZF_120hpf_ActivityScore_legacy: (Legacy) Oregon State University Tanguay Lab 120 Hour Post-fertilization zebrafish Assay Score for Activity (AID 2283742)
# In short: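 Tropical 5D wild-type zebrafish embryos, dechorionated with pronase at 4 hpf, were exposed singly from 6 hpf to 120 hpf statically at 28C in 0.64% DMSO. Malformations and mortality were scored as binary by brightfield, with the activity score combining 18 morphology components.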
# [10] = biological target: zebrafish Estrogen Receptor (ESR1), esr1 (gene 259252) (UniProt P57717); experiment: ATG_zfER1_XSP1: Attagene TRANS-FACTORIAL Multi-Species (XSP1) HepG2 Assay for zebrafish Estrogen Receptor (ESR1) (AID 2283772)
# In short: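 Readout: fluorescent reporter mRNA, RT-PCR plus FAM labelling, HpaI digest, capillary electrophoresis; gain-of-signal fit vs DMSO. HepG2, transient multi-reporter TRANS (NR-GAL4 chimera), 24 h chemical exposure, 3 nM 6-alpha-fluorotestosterone co-added.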
# Sequence of Luciferin 4-monooxygenase (Photinus pyralis) (P08659 whole entry, looked up): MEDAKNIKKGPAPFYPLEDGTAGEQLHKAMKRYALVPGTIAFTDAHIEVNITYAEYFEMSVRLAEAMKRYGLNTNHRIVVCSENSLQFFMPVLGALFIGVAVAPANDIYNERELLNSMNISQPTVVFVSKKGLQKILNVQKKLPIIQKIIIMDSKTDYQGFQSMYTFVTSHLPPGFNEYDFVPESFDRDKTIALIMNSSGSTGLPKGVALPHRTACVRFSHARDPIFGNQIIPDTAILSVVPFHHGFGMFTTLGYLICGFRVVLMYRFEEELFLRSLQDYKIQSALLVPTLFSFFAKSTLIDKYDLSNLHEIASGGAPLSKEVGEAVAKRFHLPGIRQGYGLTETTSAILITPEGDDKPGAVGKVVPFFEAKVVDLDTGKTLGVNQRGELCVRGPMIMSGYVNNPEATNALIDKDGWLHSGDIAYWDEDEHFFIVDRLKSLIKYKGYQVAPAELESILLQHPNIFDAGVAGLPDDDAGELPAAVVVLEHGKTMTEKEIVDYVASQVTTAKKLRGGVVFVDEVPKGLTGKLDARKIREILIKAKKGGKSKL
# Sequence of zebrafish Estrogen Receptor (ESR1), esr1 (gene 259252) (P57717 whole entry, looked up, the tested form may be a part): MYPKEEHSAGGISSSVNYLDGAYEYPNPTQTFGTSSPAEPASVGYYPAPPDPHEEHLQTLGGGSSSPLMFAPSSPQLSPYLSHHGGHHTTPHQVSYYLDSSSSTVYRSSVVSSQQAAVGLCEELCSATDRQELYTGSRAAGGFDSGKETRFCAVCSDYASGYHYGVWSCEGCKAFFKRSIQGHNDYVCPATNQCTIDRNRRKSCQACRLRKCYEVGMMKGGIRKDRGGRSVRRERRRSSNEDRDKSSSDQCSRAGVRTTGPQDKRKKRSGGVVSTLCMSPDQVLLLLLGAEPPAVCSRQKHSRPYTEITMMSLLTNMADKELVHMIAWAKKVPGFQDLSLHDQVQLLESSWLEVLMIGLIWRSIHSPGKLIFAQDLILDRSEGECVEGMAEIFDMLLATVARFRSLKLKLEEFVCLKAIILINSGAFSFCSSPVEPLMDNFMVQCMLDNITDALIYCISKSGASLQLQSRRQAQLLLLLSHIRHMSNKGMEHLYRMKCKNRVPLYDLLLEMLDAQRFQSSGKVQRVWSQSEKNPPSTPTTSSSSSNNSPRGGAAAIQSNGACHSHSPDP
smiles,measurement,setting,value
Cc1ccc(C(C)C)cc1O,outcome,[1],inactive
same,outcome,[2],inactive
same,outcome,[3],inactive
same,outcome,[4],inactive
Cc1ccc(O)c(C(C)(C)C)c1,AC50,[1],20.6 µM (active)
same,AC50,[2],65.6 µM (active)
same,outcome,[4],inactive
CC1(C)[C@H](C(=O)OCc2cccc(Oc3ccccc3)c2)[C@@H]1C=C(Cl)Cl,outcome,[3],inactive
CCN(CC)CCOC(=O)c1ccc(N)cc1,outcome,[5],inactive
CC(C)=CCCC(C)CC=O (stereo not given),outcome,[1],inactive
same,outcome,[2],inactive
same,outcome,[4],inactive
CC1COc2ccccc2N1C(=O)C(Cl)Cl (stereo not given),AC50,[3],4.9 µM (active)
COc1cc2ncnc(Nc3cccc(Cl)c3)c2cc1OC,outcome,[3],inactive
Cc1cccc(C)c1C,outcome,[3],inactive
O=c1cc(-c2ccccc2)oc2cc(O)cc(O)c12,AC50,[1],23 µM (active)
same,outcome,[2],inactive
same,outcome,[3],inactive
same,AC50,[4],5.53 µM (active)
O=C(O)c1ccc([N+](=O)[O-])cc1,outcome,[6],inactive
same,outcome,[7],inactive
same,outcome,[8],inactive
same,outcome,[3],inactive
same,outcome,[9],inactive
CCCCCCCCCCCCCOS(=O)(=O)O,AC50,[1],42.6 µM (active)
same,AC50,[2],32.5 µM (active)
same,outcome,[4],inactive
O=C(Cl)c1cccc(C(=O)Cl)c1,AC50,[1],7 µM (active)
same,outcome,[2],inactive
same,outcome,[4],inactive
CCCCc1ccc(N)cc1,AC50,[1],0.00854 µM (active)
same,AC50,[2],17.4 µM (active)
same,outcome,[4],inactive
C=CCOc1nc(OCC=C)nc(OCC=C)n1,outcome,[3],inactive
c1ccc(CCCc2ccccn2)cc1,outcome,[3],inactive
COc1cc(C(C)(C)C)c(O)c(C(C)(C)C)c1,AC50,[1],2.32 µM (active)
same,AC50,[2],26.8 µM (active)
same,outcome,[4],inactive
Cc1ccc2n[nH]nc2c1,outcome,[3],inactive
CC1CC(OC(=O)c2ccccc2O)CC(C)(C)C1 (stereo not given),outcome,[3],inactive
CN(C)c1ccc(O)c2c1C[C@H]1C[C@H]3[C@H](N(C)C)C(=O)C(C(N)=O)=C(O)[C@@]3(O)C(=O)C1=C2O,AC50,[1],0.607 µM (active)
same,outcome,[4],inactive
O=Nc1ccc(Nc2ccccc2)cc1,outcome,[1],inactive
same,AC50,[2],84 µM (active)
same,AC50,[4],53.8 µM (active)
CCCCCCCCCCCCCCCC(=O)OC[C@H](O)[C@H]1OC(=O)C(O)=C1O,AC50,[1],18.3 µM (active)
same,AC50,[2],74.2 µM (active)
same,outcome,[4],inactive
c1ccc2c(c1)c1cccc3ccc4cccc2c4c31,outcome,[1],inactive
same,outcome,[4],inactive
CC(C)c1cccc(O)c1,AC50,[1],25.9 µM (active)
same,outcome,[2],inactive
same,outcome,[3],inactive
same,outcome,[4],inactive
CN(CCOc1ccc(CC2SC(=O)NC2=O)cc1)c1ccccn1 (stereo not given),outcome,[10],inactive
c1ccc2[nH]ccc2c1,AC50,[1],1.14 µM (active)
same,outcome,[2],inactive
same,outcome,[4],inactive
CN(C)C(=N)N=C(N)N,outcome,[10],inactive
C=CC(C)(C)O,outcome,[3],inactive
NC(=O)Nc1ccc(Cl)cc1,outcome,[3],inactive
Nc1ccc(F)c([N+](=O)[O-])c1,outcome,[3],inactive
O=C(O)C[C@H](O)C[C@H](O)/C=C/c1c(C2CC2)nc2ccccc2c1-c1ccc(F)cc1,outcome,[3],inactive
CC(C)=CCCC(C)=CCCC(C)=CCO,outcome,[1],inactive
same,AC50,[2],95 µM (active)
same,AC50,[3],54.2 µM (active)
same,outcome,[4],inactive
COc1ccc(O)cc1,AC50,[1],8.4 µM (active)
same,AC50,[2],34.2 µM (active)
same,outcome,[4],inactive
CSc1nc(NC2CC2)nc(NC(C)(C)C)n1,outcome,[1],inactive
same,outcome,[2],inactive
same,outcome,[3],inactive
same,outcome,[4],inactive
Nc1cc([N+](=O)[O-])ccc1Cl,outcome,[3],inactive

# — PubChem BioAssay (EPA / NIEHS)
